Test results taken from the supplement of paper PMC6411743.
± gives the standard deviation of the averaged measurements. The full data set covers some 6,500 targets. This sample favours those with the largest changes.

Compound: Nc1ncnc2c1ncn2[C@@H]1O[C@H](COP(=O)(O)OP(=O)(O)OP(=O)(O)O)[C@@H](O)[C@H]1O [adenosine triphosphate]
Experiment: NP40-soluble protein abundance relative to vehicle (solubility fold change) (ratio); higher = more soluble protein in presence of ATP
In short: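 Crude Jurkat lysate, prepared by Dounce homogenisation, was exposed to eight concentrations from 0.1 to 10 mM for 10 min at room temperature and then 3 min at 37 °C. Solubilisation used 0.8% NP40 with benzonase for 60 min at 4 °C, followed by ultracentrifugation and TMT labelling of the supernatant for LC-MS/MS. After vsn normalisation of intensities, each value is the fold change against the detergent-processed vehicle within each replicate, across three independent experiments.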

UniProt Q12768, sequence (Q12768 whole entry, one chain of several): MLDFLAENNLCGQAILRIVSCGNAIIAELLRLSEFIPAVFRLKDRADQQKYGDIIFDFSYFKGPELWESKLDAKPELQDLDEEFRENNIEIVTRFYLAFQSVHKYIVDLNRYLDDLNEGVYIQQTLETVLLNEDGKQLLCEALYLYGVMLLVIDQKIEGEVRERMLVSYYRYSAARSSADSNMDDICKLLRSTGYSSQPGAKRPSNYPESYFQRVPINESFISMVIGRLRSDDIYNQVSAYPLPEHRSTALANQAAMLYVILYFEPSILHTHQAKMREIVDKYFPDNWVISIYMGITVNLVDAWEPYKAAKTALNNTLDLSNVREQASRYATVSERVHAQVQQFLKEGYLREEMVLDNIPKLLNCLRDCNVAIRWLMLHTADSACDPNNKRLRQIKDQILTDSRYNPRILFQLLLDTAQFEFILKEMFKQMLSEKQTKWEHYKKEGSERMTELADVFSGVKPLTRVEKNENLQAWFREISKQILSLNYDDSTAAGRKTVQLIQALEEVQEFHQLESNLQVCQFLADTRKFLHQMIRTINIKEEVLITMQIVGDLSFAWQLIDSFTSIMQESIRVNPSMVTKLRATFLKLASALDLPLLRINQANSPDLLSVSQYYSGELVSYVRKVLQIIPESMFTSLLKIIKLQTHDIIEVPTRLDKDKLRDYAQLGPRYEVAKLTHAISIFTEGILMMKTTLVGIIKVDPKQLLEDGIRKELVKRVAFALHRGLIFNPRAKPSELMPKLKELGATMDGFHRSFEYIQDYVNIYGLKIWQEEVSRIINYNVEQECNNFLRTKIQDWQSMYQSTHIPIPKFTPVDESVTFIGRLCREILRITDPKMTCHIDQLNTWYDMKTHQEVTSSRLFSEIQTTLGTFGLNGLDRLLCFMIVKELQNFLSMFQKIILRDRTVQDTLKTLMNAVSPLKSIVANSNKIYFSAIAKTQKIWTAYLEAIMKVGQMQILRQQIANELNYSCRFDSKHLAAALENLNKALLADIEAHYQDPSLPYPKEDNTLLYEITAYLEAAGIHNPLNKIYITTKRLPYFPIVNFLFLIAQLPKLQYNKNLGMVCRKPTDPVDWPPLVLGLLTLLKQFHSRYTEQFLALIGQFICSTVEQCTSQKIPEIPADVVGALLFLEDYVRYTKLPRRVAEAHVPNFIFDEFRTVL
UniProt P08575, sequence (P08575 whole entry, one chain of several): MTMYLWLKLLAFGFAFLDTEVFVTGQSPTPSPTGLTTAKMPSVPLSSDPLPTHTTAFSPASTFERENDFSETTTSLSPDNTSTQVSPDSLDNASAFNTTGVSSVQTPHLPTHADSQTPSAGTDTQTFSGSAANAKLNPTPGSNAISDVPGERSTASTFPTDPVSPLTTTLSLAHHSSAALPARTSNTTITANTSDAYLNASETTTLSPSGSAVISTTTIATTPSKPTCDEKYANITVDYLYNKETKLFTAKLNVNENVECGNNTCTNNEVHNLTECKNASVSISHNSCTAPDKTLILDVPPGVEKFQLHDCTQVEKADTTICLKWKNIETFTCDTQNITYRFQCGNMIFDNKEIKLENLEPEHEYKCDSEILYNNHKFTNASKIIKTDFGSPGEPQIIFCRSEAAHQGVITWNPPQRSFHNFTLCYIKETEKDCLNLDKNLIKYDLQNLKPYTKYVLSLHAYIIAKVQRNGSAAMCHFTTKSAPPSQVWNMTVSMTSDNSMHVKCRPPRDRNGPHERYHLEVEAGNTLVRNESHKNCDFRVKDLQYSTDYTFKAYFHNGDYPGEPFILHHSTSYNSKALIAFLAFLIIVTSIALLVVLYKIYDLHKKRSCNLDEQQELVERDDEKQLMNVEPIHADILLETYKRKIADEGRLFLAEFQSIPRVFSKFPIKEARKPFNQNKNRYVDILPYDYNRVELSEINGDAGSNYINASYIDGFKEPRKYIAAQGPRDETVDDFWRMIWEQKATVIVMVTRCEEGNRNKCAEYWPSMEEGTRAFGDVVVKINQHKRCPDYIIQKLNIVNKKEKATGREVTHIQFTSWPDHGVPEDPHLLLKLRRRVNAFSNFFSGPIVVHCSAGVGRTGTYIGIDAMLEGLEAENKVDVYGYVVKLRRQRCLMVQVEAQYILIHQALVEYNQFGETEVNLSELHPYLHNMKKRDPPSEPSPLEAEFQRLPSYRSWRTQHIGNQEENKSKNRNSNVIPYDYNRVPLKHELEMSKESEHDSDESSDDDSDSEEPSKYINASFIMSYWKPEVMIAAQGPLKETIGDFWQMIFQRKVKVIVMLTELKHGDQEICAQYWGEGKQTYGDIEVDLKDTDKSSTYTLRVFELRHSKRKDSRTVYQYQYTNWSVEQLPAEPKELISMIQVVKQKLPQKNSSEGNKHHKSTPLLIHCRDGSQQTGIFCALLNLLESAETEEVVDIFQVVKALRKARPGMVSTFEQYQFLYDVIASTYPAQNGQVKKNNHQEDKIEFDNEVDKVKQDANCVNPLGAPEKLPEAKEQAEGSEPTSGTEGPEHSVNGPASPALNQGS
UniProt P30626, sequence (P30626 whole entry, one chain of several): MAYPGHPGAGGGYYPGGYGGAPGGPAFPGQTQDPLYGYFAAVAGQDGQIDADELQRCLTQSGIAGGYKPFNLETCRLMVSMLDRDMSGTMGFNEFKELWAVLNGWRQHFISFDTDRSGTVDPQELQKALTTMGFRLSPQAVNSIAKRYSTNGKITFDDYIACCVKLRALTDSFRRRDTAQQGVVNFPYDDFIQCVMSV
UniProt O75676, sequence (O75676 whole entry, looked up, one chain of several): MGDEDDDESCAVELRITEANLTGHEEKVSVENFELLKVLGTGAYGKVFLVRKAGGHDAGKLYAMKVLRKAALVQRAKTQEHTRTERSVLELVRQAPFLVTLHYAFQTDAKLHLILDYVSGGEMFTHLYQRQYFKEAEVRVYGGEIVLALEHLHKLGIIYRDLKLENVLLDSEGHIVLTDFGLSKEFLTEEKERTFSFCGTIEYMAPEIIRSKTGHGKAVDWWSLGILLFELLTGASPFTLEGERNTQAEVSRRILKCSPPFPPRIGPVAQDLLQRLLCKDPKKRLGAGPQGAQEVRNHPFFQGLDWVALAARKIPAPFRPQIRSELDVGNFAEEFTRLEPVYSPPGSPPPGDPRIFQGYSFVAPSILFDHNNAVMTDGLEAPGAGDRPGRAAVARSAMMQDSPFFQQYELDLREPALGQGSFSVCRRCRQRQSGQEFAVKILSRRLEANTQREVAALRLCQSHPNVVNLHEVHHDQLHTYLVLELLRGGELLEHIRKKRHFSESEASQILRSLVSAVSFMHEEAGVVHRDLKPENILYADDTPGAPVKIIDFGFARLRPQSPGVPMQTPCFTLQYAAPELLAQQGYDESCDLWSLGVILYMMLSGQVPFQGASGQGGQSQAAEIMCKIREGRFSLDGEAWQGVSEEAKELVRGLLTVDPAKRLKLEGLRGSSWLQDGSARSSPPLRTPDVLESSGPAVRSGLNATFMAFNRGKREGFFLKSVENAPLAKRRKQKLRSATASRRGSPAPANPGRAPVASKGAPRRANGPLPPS
UniProt O14776, sequence (O14776 whole entry): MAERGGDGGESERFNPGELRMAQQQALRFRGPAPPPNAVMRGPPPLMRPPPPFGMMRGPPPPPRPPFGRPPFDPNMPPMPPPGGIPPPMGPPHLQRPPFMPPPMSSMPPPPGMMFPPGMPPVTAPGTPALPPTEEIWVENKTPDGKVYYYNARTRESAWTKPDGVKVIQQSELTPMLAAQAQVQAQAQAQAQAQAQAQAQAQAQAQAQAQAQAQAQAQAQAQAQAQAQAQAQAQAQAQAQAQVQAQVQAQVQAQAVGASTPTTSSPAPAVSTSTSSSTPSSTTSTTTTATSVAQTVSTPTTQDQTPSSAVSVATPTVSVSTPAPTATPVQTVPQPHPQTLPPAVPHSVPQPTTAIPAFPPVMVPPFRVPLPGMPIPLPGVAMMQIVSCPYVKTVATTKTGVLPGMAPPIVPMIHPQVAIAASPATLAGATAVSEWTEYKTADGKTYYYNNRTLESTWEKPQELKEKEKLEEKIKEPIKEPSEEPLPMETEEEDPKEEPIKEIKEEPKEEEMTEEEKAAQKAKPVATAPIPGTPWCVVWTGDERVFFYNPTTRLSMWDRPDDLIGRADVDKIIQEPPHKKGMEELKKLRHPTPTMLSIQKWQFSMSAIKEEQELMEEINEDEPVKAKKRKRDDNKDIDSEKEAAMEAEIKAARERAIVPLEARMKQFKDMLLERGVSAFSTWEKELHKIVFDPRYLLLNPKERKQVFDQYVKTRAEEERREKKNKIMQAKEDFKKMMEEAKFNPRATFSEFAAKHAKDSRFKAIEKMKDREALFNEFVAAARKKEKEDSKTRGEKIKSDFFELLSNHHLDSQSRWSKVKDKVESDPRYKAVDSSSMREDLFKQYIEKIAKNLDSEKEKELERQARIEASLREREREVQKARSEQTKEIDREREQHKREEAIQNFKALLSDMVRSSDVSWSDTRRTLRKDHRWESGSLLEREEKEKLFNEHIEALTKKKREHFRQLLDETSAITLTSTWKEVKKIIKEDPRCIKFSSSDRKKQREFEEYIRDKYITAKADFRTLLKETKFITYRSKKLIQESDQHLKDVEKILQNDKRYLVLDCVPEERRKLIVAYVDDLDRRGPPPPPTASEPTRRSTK
UniProt O15269, sequence (O15269 whole entry): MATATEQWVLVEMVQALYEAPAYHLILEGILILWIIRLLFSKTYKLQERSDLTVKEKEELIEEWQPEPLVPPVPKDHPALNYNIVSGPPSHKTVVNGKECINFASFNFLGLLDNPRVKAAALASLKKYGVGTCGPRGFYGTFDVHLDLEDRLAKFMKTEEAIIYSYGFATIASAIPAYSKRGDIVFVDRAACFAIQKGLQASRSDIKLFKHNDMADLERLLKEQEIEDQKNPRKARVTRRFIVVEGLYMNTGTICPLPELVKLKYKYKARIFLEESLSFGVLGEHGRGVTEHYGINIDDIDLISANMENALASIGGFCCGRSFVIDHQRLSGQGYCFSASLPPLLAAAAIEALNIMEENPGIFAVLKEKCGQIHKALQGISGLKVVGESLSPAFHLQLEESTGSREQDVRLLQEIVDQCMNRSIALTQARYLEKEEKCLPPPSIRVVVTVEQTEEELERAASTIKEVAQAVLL

Target	NP40-soluble protein abundance (concentration: 1mM)	NP40-soluble protein abundance (concentration: 2mM)	NP40-soluble protein abundance (concentration: 4mM)	NP40-soluble protein abundance (concentration: 6mM)	NP40-soluble protein abundance (concentration: 8mM)	NP40-soluble protein abundance (concentration: 10mM)
I3L1H5|Q9BZG8 (UniProt Q9BZG8)	0.984 ± 0.17	1.03 ± 0.12	0.987 ± 0.16	0.898 ± 0.12	0.987 ± 0.16	0.917 ± 0.13
B1AKN5|B1AKN7|B1AKN8|Q12857|Q12857-3|Q12857-4|B1AKN6|S4R3K4|Q12857-2 (UniProt Q12857)	1.22 ± 0.072	1.08 ± 0.11	1.12 ± 0.081	1.21 ± 0.13	0.995 ± 0.072	1.13 ± 0.033
DYNC1LI2 (UniProt O43237)	0.947 ± 0.049	0.939 ± 0.049	0.905 ± 0.047	0.959 ± 0.14	0.92 ± 0.075	0.932 ± 0.032
SLC25A20 (UniProt O43772)	0.918 ± 0.088	0.945 ± 0.037	0.943 ± 0.012	0.822 ± 0.099	0.884 ± 0.028	0.974 ± 0.0095
J3KTD6|Q96GD4|Q96GD4-5 (UniProt Q96GD4)	1.37 ± 0.16	1.47 ± 0.18	1.6 ± 0.16	1.58 ± 0.25	1.71 ± 0.032	1.76 ± 0.072
D0EV57|P01889|P10321|P13746-2|P16188|P30493|P30499|P30504|P30505|P30508|P30685|Q29865|Q29963|Q5SRN5|Q6DU44|Q8MH48|A0A140T912|E9PIB1|O19617|Q29940|Q29718 (UniProt Q29718+Q29940+E9PIB1+Q8MH48+Q6DU44+Q5SRN5+D0EV57+P01889+P10321+P30505+P13746+P30499+P16188+P30493+Q29865+P30504+P30508+P30685+O19617+Q29963)	0.961 ± 0.026	0.9786 ± 0.0089	0.9485 ± 0.0059	0.977 ± 0.013	0.949 ± 0.022	0.96 ± 0.015
URB1 (UniProt O60287)	1.29 ± 0.067	1.41 ± 0.043	1.65 ± 0.057	1.7 ± 0.12	1.94 ± 0.12	2.15 ± 0.084
A0A0G2JPT5|O75943|O75943-2 (UniProt O75943)	1.49 ± 0.28	1.59 ± 0.3	1.62 ± 0.32	1.7 ± 0.33	1.69 ± 0.28	1.65 ± 0.33
UniProt O15379|O15379-2	1 ± 0.019	0.9928 ± 0.0062	0.985 ± 0.04	0.994 ± 0.053	1.04 ± 0.044	1.03 ± 0.065
DNAJC13 (UniProt O75165)	1.15 ± 0.024	1.29 ± 0.095	1.3 ± 0.043	1.35 ± 0.12	1.68 ± 0.12	1.73 ± 0.22
TRIM38 (UniProt O00635)	0.949 ± 0.053	1 ± 0.018	0.988 ± 0.041	0.955 ± 0.046	0.986 ± 0.034	0.993 ± 0.045
SPTLC1 (UniProt O15269)	0.993 ± 0.026	0.998 ± 0.032	0.997 ± 0.027	0.93 ± 0.096	0.998 ± 0.024	1 ± 0.049
A0A0A0MTC1|A0A0A0MTR7 (UniProt Q63HN8)	1.15 ± 0.14	1.11 ± 0.096	1.12 ± 0.083	1.03 ± 0.074	1.2 ± 0.049	1.11 ± 0.031
CPNE3 (UniProt O75131)	0.969 ± 0.067	0.983 ± 0.052	0.954 ± 0.054	0.903 ± 0.1	0.951 ± 0.024	0.96 ± 0.024
C9J0K6|P30626|P30626-2|P30626-3 (UniProt P30626)	0.887 ± 0.066	0.921 ± 0.078	0.892 ± 0.039	0.911 ± 0.072	0.896 ± 0.011	0.811 ± 0.12
I3L448|Q5TC12 (UniProt Q5TC12)	0.982 ± 0.049	0.985 ± 0.028	0.983 ± 0.046	0.998 ± 0.04	0.96 ± 0.04	0.952 ± 0.022
NUDT21 (UniProt O43809)	1.95 ± 0.11	2.06 ± 0.064	2.18 ± 0.1	2.25 ± 0.052	2.31 ± 0.1	2.213 ± 0.019
K7EK70|Q49A26 (UniProt Q49A26)	1.18 ± 0.095	1.25 ± 0.1	1.38 ± 0.1	1.45 ± 0.083	1.57 ± 0.16	1.76 ± 0.081
UniProt O14776|O14776-2	0.972 ± 0.011	0.9735 ± 0.0036	0.959 ± 0.024	1.03 ± 0.021	1.01 ± 0.024	1.02 ± 0.013
C9JLB7|Q96HP4 (UniProt Q96HP4)	1.09 ± 0.083	1.1 ± 0.1	1.06 ± 0.075	1.12 ± 0.17	1.17 ± 0.14	1.05 ± 0.042
A0A0A0MTB8|Q8NI36 (UniProt Q8NI36)	1.21 ± 0.057	1.37 ± 0.057	1.68 ± 0.13	1.86 ± 0.23	2.12 ± 0.14	2.17 ± 0.17
TMEM120B (UniProt A0PK00)	0.948 ± 0.058	1.05 ± 0.042	1.04 ± 0.09	0.894 ± 0.12	1.15 ± 0.13	1.13 ± 0.14
E7EQI7|Q12768 (UniProt Q12768)	1.06 ± 0.1	1.06 ± 0.075	1.05 ± 0.076	0.962 ± 0.11	1.07 ± 0.068	1.02 ± 0.05
A0A0A0MT22|M9MML4|P08575|P08575-2|X6R433 (UniProt P08575)	0.946 ± 0.026	0.9679 ± 0.0084	0.9321 ± 0.0056	0.967 ± 0.014	0.918 ± 0.018	0.943 ± 0.036
E9PJN1|O75676|O75676-2 (UniProt O75676)	1.36 ± 0.22	2.6 ± 1.5	1.34 ± 0.17	1.35 ± 0.17	1.31 ± 0.26	1.38 ± 0.13
B4DWF2|Q9UKS7|Q9UKS7-2 (UniProt Q9UKS7)	1.02 ± 0.062	1.03 ± 0.072	1.04 ± 0.061	1.11 ± 0.089	1.1 ± 0.061	1.2 ± 0.066
B7ZBA0|Q8NI27 (UniProt Q8NI27)	1.52 ± 0.091	1.62 ± 0.074	1.89 ± 0.076	2.09 ± 0.2	2.4 ± 0.17	2.4 ± 0.21
H0Y6E7|H3BT71|P38159|P38159-2 (UniProt P38159)	1.13 ± 0.068	1.22 ± 0.042	1.34 ± 0.046	1.56 ± 0.087	1.62 ± 0.026	1.79 ± 0.064
J3KPP4|O95232 (UniProt O95232)	2.04 ± 0.11	2.06 ± 0.14	2.12 ± 0.1	2.32 ± 0.14	2.27 ± 0.13	2.32 ± 0.18
A2ABJ5|O75955|A0A140T9R1 (UniProt O75955)	1.03 ± 0.047	0.948 ± 0.029	0.926 ± 0.012	0.925 ± 0.11	0.931 ± 0.071	0.916 ± 0.052
